Shown are actives, neighbours in structure and some others; about 3.4% of the full set was active somewhere.
PP1 counter = blocks human PP1-alpha phosphatase, a PP5 counter-screen | P62136 | purified PP1alpha, OMFP fluorescence | inhibition, % at 6.7 µM | 0.9% of 320,000 active | AID 2235;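 active = inhibition above the mean inhibition of all tested compounds plus 3 SD, computed separately for each screening campaign, cut at about 15% in these data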
PAFAH1B2 FP inh = blocks human PAF acetylhydrolase 1b catalytic subunit 2; AID 492953; P68402; recombinant PAFAH1B2, FP-rhodamine activity probe, fluorescence polarization; 1.2% of 340,000 active; inhibition, % at 3.39 µM;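 active = inhibition above the mean of all tested compounds plus 3 SD, cut at about 24% in these data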;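 note: 0% = enzyme with DMSO and 100% = wells lacking PAFAH1B2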
Target sequence (P68402 whole entry, looked up): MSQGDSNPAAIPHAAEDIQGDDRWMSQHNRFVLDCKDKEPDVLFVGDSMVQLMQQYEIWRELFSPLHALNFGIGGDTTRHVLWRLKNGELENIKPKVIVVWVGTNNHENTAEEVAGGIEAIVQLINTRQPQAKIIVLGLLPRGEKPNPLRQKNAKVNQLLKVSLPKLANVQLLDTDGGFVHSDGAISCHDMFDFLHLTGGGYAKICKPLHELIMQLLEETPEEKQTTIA
PAFAH2 inh = inhibitors of human PAFAH2; recombinant PAFAH2, FP-rhodamine activity probe, fluorescence polarization; AID 492956; Q99487; 0.99% of 340,000 active; inhibition, % at 3.39 µM;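 active = inhibition above the mean over all tested compounds plus 3 SD, cut at about 30% in these data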;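 note: inhibitors block probe labeling of enzyme so polarization drops; 0% = enzyme with DMSO and 100% = wells lacking PAFAH2 protein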
PP5 inh = PP5 (human) phosphatase inhibition. P53041. purified PP5c, OMFP substrate fluorescence. inhibition, % at 6.7 µM. 0.18% of 320,000 active;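 active = inhibition above the campaign's mean inhibition across all tested compounds plus 3 SD, cut at about 9.5% in these data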;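 note: 0% = DMSO only and 100% = 100 µM cantharidin control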
pPAFAH FP inh = pPAFAH (human) enzyme inhibition | Q13093 | recombinant pPAFAH, FP-rhodamine probe fluorescence polarization | inhibition, % at 3.39 µM | 1.5% of 330,000 active | AID 463082;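 active = inhibition above the mean inhibition across the screen plus 3 SD, cut at about 25% in these data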;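 note: inhibitors block binding of the rhodamine activity-based probe so polarization drops; 0% = enzyme with DMSO and 100% = wells lacking pPAFAH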
PAFAH1B3 FP inh = inhibitors of human PAFAH1B3. 0.28% of 340,000 active. recombinant PAFAH1B3, FP-rhodamine probe, fluorescence polarization. Q15102. inhibition, % at 3.39 µM;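 active = inhibition above the screen-wide average of all tested compounds plus 3 SD, cut at about 25% in these data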;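 note: 0% = enzyme with DMSO only and 100% = wells lacking PAFAH1B3 protein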
Target sequence (Q15102 whole entry, looked up): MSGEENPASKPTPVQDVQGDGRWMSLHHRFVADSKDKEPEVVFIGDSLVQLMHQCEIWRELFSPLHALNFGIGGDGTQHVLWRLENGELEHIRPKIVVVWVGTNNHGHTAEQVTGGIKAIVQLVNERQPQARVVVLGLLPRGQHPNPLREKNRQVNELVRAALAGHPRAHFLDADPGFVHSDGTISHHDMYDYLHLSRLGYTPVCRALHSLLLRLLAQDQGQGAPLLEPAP
PP1 confirm = confirmation of human PP1 phosphatase inhibitors; 52% of 1,900 active; AID 2358; shares compounds with PP1 counter; inhibition, % at 6.7 µM; purified PP1alpha, OMFP substrate fluorescence;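 active = mean PP1 inhibition above a set limit taken from the earlier primary screen, cut at about 15% in these data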
PP5 inh counter = counter-screen for PP1 inhibitors: human PP5 phosphatase inhibition. shares compounds with PP1 counter. purified PP5c, OMFP fluorescence. inhibition, % at 6.7 µM. 4% of 1,900 active;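 active = mean PP5 inhibition over triplicate wells above about 9.5% taken from the earlier PP1 screen, limit read from the data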
* = called active by the depositor; . = not tested or not shown.

SMILES | PP1 counter | PAFAH1B2 FP inh | PAFAH2 inh | PP5 inh | pPAFAH FP inh | PAFAH1B3 FP inh | PP1 confirm | PP5 inh counter
Cc1ccc2nc(-c3ccccn3)c(Nc3ccccc3C)n2c1 | 30.0* | 6.1 | -0.7 | 4.3 | 17.4 | 6.2 | 41.7* | 5.2
NNC(=O)c1ccc(NS(=O)(=O)c2ccc(Br)cc2)cc1 | 0.0 | . | . | 0.6 | 3.4 | . | . | .
CC(C)NC(=O)Nc1ccc2c(c1)C(=O)N([C@H](C)CO)C[C@H](C)[C@@H](CN(C)S(C)(=O)=O)O2 | . | 13.8 | 0.6 | . | -5.4 | 6.9 | . | .
CC1CCC(NC(=O)c2cccc(S(=O)(=O)N3CCN(c4ccccc4)CC3)c2)CC1 (stereo unspecified) | -5.1 | 3.2 | 6.5 | 0.3 | 2.5 | 9.3 | . | .
Cc1cc(C)c2nc(NNC(=O)c3ccc(S(=O)(=O)N4CCc5ccccc5C4)cc3)sc2c1 | 21.9* | 9.5 | -3.0 | 1.1 | 11.6 | 9.1 | 26.8* | 1.0
O=C(Nc1nc(-c2nc3ccccc3s2)cs1)c1ccco1 | 23.4* | -4.4 | 9.4 | 2.9 | -4.3 | -0.7 | 25.9* | -2.5
COc1ccc(C(C#N)=C2C=CC(=NO)C=C2)cc1 | -3.3 | 13.6 | 10.4 | 3.0 | -3.0 | 6.3 | . | .
CCOc1ccccc1N(CC(=O)NCC1CCCO1)C(=O)CCC(=O)Nc1nccs1 (stereo unspecified) | -1.1 | -0.9 | -3.5 | 1.5 | -0.9 | 8.4 | . | .
CCOC(=O)c1cnc2c(C)c(-c3ccccc3)[nH]n2c1=O | 48.5* | 4.4 | 1.0 | 0.0 | 5.2 | 6.2 | 33.9* | -2.4
O=C(O)c1ccc2c(c1)C(=O)N(c1cc([N+](=O)[O-])ccn1)C2=O | 0.4 | 3.9 | -12.3 | -0.1 | 2.4 | 1.9 | . | .
O=C(O)c1ccc(N2CC3CC(C2)c2cccc(=O)n2C3)c(NS(=O)(=O)c2cccc(C(F)(F)F)c2)c1 (stereo unspecified) | -3.3 | 4.5 | -8.9 | -2.7 | 5.6 | 3.5 | . | .
Cc1ccc(NC(=O)CCC(=O)OCC(=O)c2ccc(-c3ccccc3)cc2)cc1 | 28.9* | -12.5 | -15.2 | -0.6 | 5.8 | -14.5 | 21.3* | -2.8
COc1ccccc1CNCCS(=O)(=O)NCc1ccccc1 | . | 3.3 | -8.1 | . | . | 2.1 | . | .
Cc1cccc(C)c1-c1ccc(CN2C(CC(C)C)C(=O)N(Cc3cn(CCO)nn3)CCS2(=O)=O)cc1 (stereo unspecified) | . | 3.3 | 8.2 | . | . | 1.7 | . | .
O=C(Nc1ccc(S(=O)(=O)N2CCCCCC2)cc1)c1[nH]ncc1[N+](=O)[O-] | 57.8* | 6.9 | 3.8 | -0.1 | 15.5 | 3.6 | 16.2* | -4.2
COCc1cc(=O)n2[nH]cc(-c3ccsc3)c2n1 | 2.5 | 2.6 | 0.1 | 1.6 | 8.7 | 6.9 | . | .
CCOc1ccc(CCNC(=O)COC(=O)/C=C/c2cccc(OC)c2)cc1OCC | 5.5 | 2.9 | 6.2 | 0.2 | -0.6 | -6.7 | . | .
COC(=O)c1sc(N2C(=O)C(O)=C(C(=O)c3ccc(C)o3)C2c2ccc([N+](=O)[O-])cc2)nc1C (stereo unspecified) | 43.2* | 12.7 | 6.8 | 1.5 | 18.0 | 8.5 | 29.4* | -1.1
CCOC(=O)C1(Cc2cccc(Cl)c2)CCCN(C(=O)CN2C(=O)CSC2=O)C1 (stereo unspecified) | 18.9* | 3.9 | 0.4 | 1.3 | 3.3 | 1.1 | -2.9 | -5.3
CCN(CC)S(=O)(=O)c1ccc(C)c(NC(=O)COC(=O)CCC(=O)c2cccs2)c1 | -0.2 | -0.3 | 9.4 | 0.7 | 6.5 | -0.6 | . | .
O=C(N/N=C/c1ccc(F)cc1)c1cc(-c2ccco2)nc2ccccc12 | 19.1* | -1.9 | 5.2 | 0.2 | 30.4* | 13.0 | 13.2 | 1.6
CCOC(=O)c1oc2nc(CC(C)C)c3c(c2c1N)CCCC3 | -0.3 | 3.9 | -6.8 | 4.9 | 1.8 | 4.9 | . | .
COc1ccccc1C(=O)NC(=O)COC(=O)CNC(=O)c1ccc(Cl)c([N+](=O)[O-])c1 | 27.3* | -0.2 | 9.8 | 0.0 | -6.4 | 5.5 | -3.3 | -2.5
COC(=O)[C@H](CCSC)NC(=O)Cn1cnc2c(NCc3ccccc3)ncnc21 | . | 6.0 | -2.4 | . | -0.3 | 0.0 | . | .
COC(=O)C1=COC(C)C2CN3CCc4c([nH]c5ccccc45)C3CC12 (stereo unspecified) | 19.8* | 4.4 | 10.2 | 5.4 | 10.9 | 3.7 | -3.4 | 18.4*
CCOc1ccc(NC(=O)c2cccc(-n3cccc3)c2)cc1S(=O)(=O)N1CCOCC1 | 21.5* | 4.1 | 14.9 | 4.1 | 22.4 | 5.1 | 22.7* | 1.2
